Measured values reported in PubChem BioAssay (NCATS).
Results filed as inconclusive are left out. A call without a number means that no potency is given here. Calls of active or inactive are those of the source. Unless noted, calls come from the whole dose curve; as a rule, active = well fitted curve in the direction sought with a large enough effect; inconclusive = small, poorly fitted or top-dose-only effect, or another doubt; inactive = no such curve, though single readings can be large; an effect the other way counts as inactive or inconclusive.

Tests used:
[1] = target: Luciferin 4-monooxygenase (Photinus pyralis) (UniProt P08659); test: Biochemical firefly luciferase enzyme assay for NPC (AID 624030);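 note: purified P. pyralis luciferase at 10 nM with luciferin and ATP substrate; nearly all actives have a fitted effect of over 70% in size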
How it was run: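 Counter-screen for direct inhibition of the luciferase enzyme by approved-drug library compounds, run at 10 nM enzyme in 50 mM Tris acetate (final). Luminescence was read within 5 min of enzyme-buffer addition and normalized to PTC124 versus DMSO (0%).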

[2] = S16 Schwann cell PMP22 intronic element beta-lactamase assay (AID 624044; calls by dose curve; note: nearly all actives have a fitted effect of over 15% in size)
How it was run: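 Beta-lactamase reporter under a PMP22 intronic regulatory element in stable S16 rat Schwann cells; 24 h compound exposure. 460 nm blue signal normalized between DMSO (0%) and potassium clavulanate, with 535 nm FRET tracking viability; curves classed by r2 and response.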

CP194 = test: qHTS profiling for inhibitors of Plasmodium falciparum proliferation (AID 504749); note: nearly all actives have a fitted effect of over 60% in size; note: potency is the fitted concentration of half-maximal effect; details: P. falciparum in erythrocytes, SYBR Green DNA, 72 h; series mostly up to 28.7 µM
How it was run: (§1)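 Quantitative HTS: compounds pinned into medium, infected erythrocytes added (0.3% parasitemia, 2.5% hematocrit), 72 h culture at 37 C under 5% CO2. Saponin/Triton lysis with SYBR Green I, overnight RT, then fluorescence read.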

CP201 = test: as above; details: P. falciparum in erythrocytes, SYBR Green DNA, 72 h; series mostly up to 28.7 µM
How it was run: as §1

CP211 = test: as above; details: P. falciparum in erythrocytes, SYBR Green DNA, 72 h; series mostly up to 28.7 µM
How it was run: as §1

CP215 = test: as above; details: P. falciparum in erythrocytes, SYBR Green DNA, 72 h; series mostly up to 28.7 µM
How it was run: as §1

CP250 = test: as above; details: P. falciparum in erythrocytes, SYBR Green DNA, 72 h; series mostly up to 28.7 µM
How it was run: as §1

CP256 = test: as above; details: P. falciparum in erythrocytes, SYBR Green DNA, 72 h; series mostly up to 28.7 µM
How it was run: as §1

CP291 = test: as above; details: P. falciparum in erythrocytes, SYBR Green DNA, 72 h; series mostly up to 28.7 µM
How it was run: as §1

CP315 = test: as above; details: P. falciparum in erythrocytes, SYBR Green DNA, 72 h; series mostly up to 28.7 µM
How it was run: as §1

CP325 = test: as above; details: P. falciparum in erythrocytes, SYBR Green DNA, 72 h; series mostly up to 28.7 µM
How it was run: as §1

CP335 = test: as above; details: P. falciparum in erythrocytes, SYBR Green DNA, 72 h; series mostly up to 28.7 µM
How it was run: as §1

GB4 = test: as above; details: P. falciparum in erythrocytes, SYBR Green DNA, 72 h; series mostly up to 28.7 µM
How it was run: as §1

PC15 = test: as above; details: P. falciparum in erythrocytes, SYBR Green DNA, 72 h; series mostly up to 28.7 µM
How it was run: as §1

[3] = S16 Schwann cell viability assay (CellTiter-Glo assay) (AID 624031);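 note: cellular ATP luminescence as a viability measure; nearly all actives have a fitted effect of over 70% in size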
How it was run: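 CellTiter-Glo ATP luminescence counter-screen in untransfected S16 rat Schwann cells, 24h compound exposure at 37 degree Celsius after overnight seeding (500-750 cells/well); response scaled between cell-free wells and DMSO (0% activity), curves classed by r2 and magnitude.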

[4] = target: Cytochrome P450 3A4 (Homo sapiens) (UniProt P08684); test: qHTS Assay for Inhibitors and Substrates of Cytochrome P450 3A4 (AID 884); note: nearly all actives have a fitted effect of over 50% in size; note: potency is the fitted concentration of half-maximal effect
How it was run: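 Luminescent readout of luciferin produced by CYP3A4 (20 nM) dealkylation of Luciferin-PPXE, 25 uM (its KM). NADPH-driven reaction ran 60 min at RT after 10 min compound preincubation; data scaled to 57 uM ketoconazole as 100% inhibition.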

[5] = target: Ubiquitin carboxyl-terminal hydrolase 1 (Homo sapiens) (UniProt O94782); test: Inhibitors of USP1/UAF1: Pilot qHTS (AID 504865);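 note: rhodamine fluorescence freed from ubiquitin-rhodamine substrate followed over time; top concentration of the series differs between compounds; nearly all actives have a fitted effect of over 35% in size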
How it was run: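 1nM USP1/UAF1 + cpd, 15 min RT; start w/ Ub-Rho 150nM final; kinetic FL 480/540 nm, 6 reads q60 s. Buffer 50mM HEPES pH 7.8, 0.5mM EDTA, 1mM TCEP, 0.01% Tween-20, 0.1 mg/ml BSA.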

[6] = target: DNA dC->dU-editing enzyme APOBEC-3G (Homo sapiens) (UniProt Q9HC16); test: qHTS for inhibitors of Vif-A3G interactions: Validation (AID 588379)
How it was run: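 Yellow fluorescence (Ex 488, Em 500-530) of Vif-coexpressing HeLa A3G-eYFP cells, scanned by Acumen cytometer, reports blocked A3G degradation. Cells plated at 700/well overnight at 37 deg C before compound addition, then a further overnight compound incubation at 37 deg C.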

[7] = target: Cytochrome P450 3A4 (Homo sapiens) (UniProt P08684); test: qHTS Assay for Activators of Cytochrome P450 3A4 (AID 885); note: nearly all actives have a fitted effect of over 65% in size
How it was run: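 Human CYP3A4 dealkylates Luciferin-PPXE to luciferin, which luciferase detection converts to light. Substrate was at its KM (25uM), buffer 200mM KPO4, reaction 60 min at RT.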

ICS = test: qHTS profiling for inhibitors of Plasmodium falciparum proliferation (AID 504749); note: nearly all actives have a fitted effect of over 60% in size; note: potency is the fitted concentration of half-maximal effect; details: P. falciparum in erythrocytes, SYBR Green DNA, 72 h; series mostly up to 28.7 µM
How it was run: as §1

Ubiquitin carboxyl-terminal hydrolase 1 (Homo sapiens), sequence (O94782 whole entry, looked up): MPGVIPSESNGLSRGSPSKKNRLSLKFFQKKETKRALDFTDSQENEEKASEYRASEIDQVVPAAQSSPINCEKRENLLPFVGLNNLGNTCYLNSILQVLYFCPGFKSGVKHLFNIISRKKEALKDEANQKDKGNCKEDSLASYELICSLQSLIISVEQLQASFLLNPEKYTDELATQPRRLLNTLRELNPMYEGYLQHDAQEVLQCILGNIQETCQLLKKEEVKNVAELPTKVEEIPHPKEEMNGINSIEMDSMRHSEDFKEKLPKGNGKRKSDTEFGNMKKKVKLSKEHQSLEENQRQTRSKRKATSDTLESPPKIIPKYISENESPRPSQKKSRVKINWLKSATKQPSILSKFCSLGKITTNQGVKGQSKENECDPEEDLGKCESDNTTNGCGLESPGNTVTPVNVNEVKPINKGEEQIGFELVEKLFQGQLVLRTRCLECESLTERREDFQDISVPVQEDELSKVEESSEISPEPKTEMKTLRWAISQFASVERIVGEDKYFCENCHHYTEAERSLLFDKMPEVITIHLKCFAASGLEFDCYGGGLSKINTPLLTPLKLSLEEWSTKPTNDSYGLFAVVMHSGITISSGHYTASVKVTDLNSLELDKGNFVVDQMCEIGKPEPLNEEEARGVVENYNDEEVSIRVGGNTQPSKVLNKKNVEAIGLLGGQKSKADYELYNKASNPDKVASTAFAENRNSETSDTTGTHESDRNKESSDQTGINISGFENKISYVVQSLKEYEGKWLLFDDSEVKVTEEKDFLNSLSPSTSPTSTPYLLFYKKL
Cytochrome P450 3A4 (Homo sapiens), sequence (P08684 whole entry, looked up): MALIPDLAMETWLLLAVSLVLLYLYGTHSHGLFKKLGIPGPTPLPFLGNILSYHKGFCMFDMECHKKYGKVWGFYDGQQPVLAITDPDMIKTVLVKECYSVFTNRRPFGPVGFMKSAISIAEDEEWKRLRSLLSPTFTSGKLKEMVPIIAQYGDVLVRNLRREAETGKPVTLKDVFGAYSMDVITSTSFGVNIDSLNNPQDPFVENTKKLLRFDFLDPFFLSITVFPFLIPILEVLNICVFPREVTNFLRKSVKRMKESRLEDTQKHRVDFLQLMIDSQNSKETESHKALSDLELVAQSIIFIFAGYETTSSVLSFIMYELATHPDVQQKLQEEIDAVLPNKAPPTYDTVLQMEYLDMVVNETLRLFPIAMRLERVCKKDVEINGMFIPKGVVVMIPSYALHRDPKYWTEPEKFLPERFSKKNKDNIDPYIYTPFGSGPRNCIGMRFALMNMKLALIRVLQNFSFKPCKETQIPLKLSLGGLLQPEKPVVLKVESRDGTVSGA
Luciferin 4-monooxygenase (Photinus pyralis), sequence (P08659 whole entry, looked up): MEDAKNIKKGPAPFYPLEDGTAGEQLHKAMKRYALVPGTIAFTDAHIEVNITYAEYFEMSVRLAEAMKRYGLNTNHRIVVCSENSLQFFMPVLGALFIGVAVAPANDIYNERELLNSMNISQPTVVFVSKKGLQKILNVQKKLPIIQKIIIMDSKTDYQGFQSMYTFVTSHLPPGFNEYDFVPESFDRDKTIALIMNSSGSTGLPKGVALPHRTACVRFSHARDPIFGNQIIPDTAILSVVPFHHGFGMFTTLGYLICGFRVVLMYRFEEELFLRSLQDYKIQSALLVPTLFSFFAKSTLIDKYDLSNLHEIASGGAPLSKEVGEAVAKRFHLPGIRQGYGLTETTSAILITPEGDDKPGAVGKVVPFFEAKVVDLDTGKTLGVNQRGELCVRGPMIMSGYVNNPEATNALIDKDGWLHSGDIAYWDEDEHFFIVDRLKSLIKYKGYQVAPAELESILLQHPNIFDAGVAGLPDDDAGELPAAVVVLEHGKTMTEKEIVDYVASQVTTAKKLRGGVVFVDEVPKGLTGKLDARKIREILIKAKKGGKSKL
DNA dC->dU-editing enzyme APOBEC-3G (Homo sapiens), sequence (Q9HC16 whole entry, looked up): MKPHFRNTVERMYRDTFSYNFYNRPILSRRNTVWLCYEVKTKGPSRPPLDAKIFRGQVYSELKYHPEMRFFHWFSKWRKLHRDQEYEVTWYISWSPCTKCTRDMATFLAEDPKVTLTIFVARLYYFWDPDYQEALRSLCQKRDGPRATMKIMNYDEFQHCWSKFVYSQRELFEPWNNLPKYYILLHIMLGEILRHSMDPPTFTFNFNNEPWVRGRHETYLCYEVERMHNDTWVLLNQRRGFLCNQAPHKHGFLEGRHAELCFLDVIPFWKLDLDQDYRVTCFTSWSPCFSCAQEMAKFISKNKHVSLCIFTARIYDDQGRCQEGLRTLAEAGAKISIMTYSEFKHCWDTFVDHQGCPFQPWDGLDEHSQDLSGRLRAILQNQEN

In the case of `C=C1/C(=C\C=C2/CCC[C@]3(C)[C@@H]([C@H](C)CCCC(C)(C)O)CC[C@@H]23)C[C@@H](O)C[C@@H]1O`, the Potency [1] is reported as “inactive”, the outcome [2] is reported as “inactive” and the Potency (CP194) is reported as “inactive”. The Potency (CP201) was “inactive”, the Potency (CP211) was “inactive” and the Potency (CP215) was “inactive”. The Potency (CP250) was “inactive”, the Potency (CP256) was “inactive” and the Potency (CP291) was “inactive”. For the same compound, the Potency (CP315) was “inactive”, the Potency (CP325) was “inactive” and the Potency (CP335) was “inactive”. For the same compound, the Potency (GB4) was “inactive” and the Potency (PC15) was “inactive”.
For `CC(C)n1c(/C=C/[C@H](O)C[C@H](O)CC(=O)O)c(-c2ccc(F)cc2)c2ccccc21`, the outcome [3] was “inactive”.
With `O=C(CCc1ccc(O)cc1)c1c(O)cc(O)cc1O[C@@H]1O[C@H](CO)[C@@H](O)[C@H](O)[C@H]1O` the Potency [4] was “inactive”, the Potency [5] was “inactive” and the outcome [6] was “inactive”.
For `NCCC(=O)NCCc1cnc[nH]1`, the Potency [7] was “inactive” and the Potency [5] was “inactive”.
With `C[C@]12CCC(=O)C=C1CC[C@@H]1C2[C@@H](O)C[C@@]2(C)[C@H]1CC[C@]2(O)C(=O)CO` (some centres not stated) the Potency [5] was “inactive” and the outcome [6] was “inactive”.
With `COc1cc(=O)n(C)c2c(OCC(O)C(C)(C)O)cccc12` (configuration not stated) the Potency [4] was “inactive” and the outcome [6] was “inactive”.
In the case of `CN=C(N)NCCCC(N)C(=O)O` (configuration not stated), the Potency [5] is reported as “inactive”, the Potency [1] is reported as “inactive” and the outcome [3] is reported as “inactive”. For the same compound, the outcome [2] was “inactive”, the Potency (CP194) was “inactive” and the Potency (CP201) was “inactive”. For the same compound, the Potency (CP211) was “inactive”, the Potency (CP215) was “inactive” and the Potency (CP250) was “inactive”. The Potency (CP256) was “inactive”, the Potency (CP291) was “inactive” and the Potency (CP315) was “inactive”. The Potency (CP325) was “inactive”, the Potency (CP335) was “inactive” and the Potency (GB4) was “inactive”. The Potency (ICS) was “inactive” and the Potency (PC15) was “inactive”.
For `N[C@H](Cc1ccc(O)c(O)c1)C(=O)O`, the Potency (CP250) was “inactive”, the Potency (CP256) was “inactive” and the Potency (ICS) was “inactive”.
For `NCCNC(=O)c1ccc(Cl)cc1`, the outcome [6] was “inactive”.
With `N=C1Sc2ccccc2C2=NCCCN12` the Potency [7] was “inactive”.
For `CN1C(=O)CCC1c1cccnc1` (configuration not stated), the Potency [4] was “inactive”, the Potency [5] was “inactive” and the outcome [6] was “inactive”. For the same compound, the Potency [1] was “inactive”, the outcome [3] was “inactive” and the outcome [2] was “inactive”. For the same compound, the Potency (CP194) was “inactive”, the Potency (CP201) was “inactive” and the Potency (CP211) was “inactive”. For the same compound, the Potency (CP215) was “inactive”, the Potency (CP250) was “inactive” and the Potency (CP256) was “inactive”. The Potency (CP291) was “inactive”, the Potency (CP315) was “inactive” and the Potency (CP325) was “inactive”. The Potency (CP335) was “inactive”, the Potency (GB4) was “inactive” and the Potency (ICS) was “inactive”. For the same compound, the Potency (PC15) was “inactive”.
In the case of `OC[C@H]1O[C@@H](n2cnc3c(NCCc4ccccc4)ncnc32)[C@H](O)[C@H]1O`, the Potency [4] is reported as “inactive”.
In the case of `COc1cc2c(cc1OC)C(c1ccccc1)CN(C)CC2` (configuration not stated), the Potency [5] is reported as “inactive”, the Potency [1] is reported as “inactive” and the outcome [3] is reported as “inactive”. The outcome [2] was “inactive”, the Potency (CP194) was “inactive” and the Potency (CP201) was “inactive”. For the same compound, the Potency (CP211) was “inactive”, the Potency (CP215) was “inactive” and the Potency (CP291) was “inactive”. For the same compound, the Potency (CP315) was “inactive”, the Potency (CP325) was “inactive” and the Potency (PC15) was “inactive”.
In the case of `CC(C)(C)[C@]1(O)CCN2CC3c4ccccc4CCc4cccc(c43)[C@@H]2C1` (some centres not stated), the Potency [1] is reported as “inactive”, the Potency (CP215) is reported as “inactive” and the Potency (CP315) is reported as “inactive”. The Potency (CP335) was 10.7 µM (active), the Potency (GB4) was 9.53 µM (active) and the Potency (ICS) was 10 µM (active).
For `NCCCCNS(=O)(=O)c1cccc2c(Cl)cccc12`, the Potency [7] was “inactive”.
With `COC(=O)c1c(-c2cc(OC)c(OC)c(OC)c2)c2ccc(OCc3ccccn3)cc2c(=O)n1-c1ccc(N)cc1` the Potency [4] was 0.398 µM (active) and the Potency [7] was “inactive”.
For `CCSC(N)=Nc1ccc(C(F)(F)F)cc1`, the Potency [7] was “inactive”.
For `COc1ccc(CCNC[C@@H](O)c2ccc(O)cc2)cc1OC`, the Potency [1] was “inactive”, the outcome [3] was “inactive” and the outcome [2] was “inactive”. The Potency (CP194) was “inactive”, the Potency (CP201) was “inactive” and the Potency (CP211) was “inactive”. The Potency (CP215) was “inactive”, the Potency (CP250) was “inactive” and the Potency (CP256) was “inactive”. For the same compound, the Potency (CP291) was “inactive”, the Potency (CP315) was “inactive” and the Potency (CP325) was “inactive”. For the same compound, the Potency (CP335) was “inactive”, the Potency (GB4) was “inactive” and the Potency (ICS) was “inactive”. For the same compound, the Potency (PC15) was “inactive”.
For `CN1C[C@H](C(=O)N[C@]2(C)O[C@@]3(O)C4CCCN4C(=O)[C@H](Cc4ccccc4)N3C2=O)C[C@@H]2c3cccc4[nH]cc(c34)C[C@H]21` (some centres not stated), the outcome [6] was “inactive”, the Potency (CP250) was 11.2 µM (active) and the Potency (CP256) was 7.94 µM (active). For the same compound, the Potency (ICS) was 0.1 µM (active) and the Potency (PC15) was 1.12 µM (active).
With `CCCC(=O)NCCc1c2n(c3ccc(OC)cc13)Cc1ccccc1-2` the Potency [4] was 2.51 µM (active) and the Potency [7] was “inactive”.
With `CCn1c(=O)c2[nH]c(-c3ccccc3)nc2n(CC)c1=O` the Potency [7] was “inactive”.
With `CC(C)C[C@H]1C(=O)N2CCCC2[C@]2(O)O[C@](NC(=O)[C@@H]3C=C4c5cccc6[nH]c(Br)c(c56)C[C@H]4N(C)C3)(C(C)C)C(=O)N12` (some centres not stated) the Potency [1] was “inactive”, the outcome [3] was “inactive” and the outcome [2] was “inactive”. The Potency (CP194) was 13.5 µM (active), the Potency (CP201) was 13.5 µM (active) and the Potency (CP211) was 15.1 µM (active). For the same compound, the Potency (CP215) was 8.49 µM (active), the Potency (CP250) was 12.6 µM (active) and the Potency (CP256) was 11.2 µM (active). For the same compound, the Potency (CP291) was 10.7 µM (active), the Potency (CP325) was 9.53 µM (active) and the Potency (CP335) was 3.79 µM (active). The Potency (GB4) was 6.01 µM (active), the Potency (ICS) was 0.708 µM (active) and the Potency (PC15) was 7.94 µM (active).
